# Experimental data reported in PubChem BioAssay AID1063 (University of Pittsburgh Molecular Library Screening Center, 2008).
# About 18,000 (9%) of roughly 200,000 compounds were called active. Cut-off read from the data, not from the text of the source: active = inhibition above about 50%; inactive = the rest. The full list was thinned out, with actives kept by preference.
# Assay: antileishmanial activity against promastigotes – primary screen (AID 1063);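 note: promastigotes grown with compound for 44 hours at 28 °C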
# Conditions: Leishmania major promastigotes, resazurin fluorescence viability; at 10 µM; hits give high values
row,Compound,inhibition
1,Cc1ccc(CN2CCN(Cc3ccccc3-c3ccco3)CC2CCO)o1 (stereo not given),3.16% (inactive)
2,Cc1ccc(C(=O)N2CCN(S(=O)(=O)N3CCOCC3)CC2)cc1,-2.24% (inactive)
3,O=C(O)Cc1ccc(NCc2ccccc2Cl)cc1,-1.01% (inactive)
4,Fc1ccc(N2CCN(Cc3cnc(Oc4ccc(Br)cc4)s3)CC2)cc1,-8.09% (inactive)
5,Cc1cc(C)nc(NNC2=CC(=O)CC(C)(C)C2)n1,-7.56% (inactive)
6,Cc1ccccc1NC(=O)Cn1c(=O)n(CC2CCCO2)c(=O)c2ccccc21 (stereo not given),-7.76% (inactive)
7,CCOC(=O)c1sc2nc(CSc3ccccc3)[nH]c(=O)c2c1C,14.1% (inactive)
8,COC(C(=O)Nc1ccc(C(C)=O)cc1)c1ccccc1 (stereo not given),-5.21% (inactive)
9,O=C(CN1C(=O)/C(=C/c2ccccc2F)Sc2ccccc21)NCc1cccnc1,19.2% (inactive)
10,COc1ccc(C2Nc3ccccc3C(=O)N2c2ccc(F)cc2)cc1Cn1nnc2ccccc21 (stereo not given),20.3% (inactive)
11,CCNS(=O)(=O)c1ccc(NC(=O)Nc2cccc(OC)c2)cc1,3.37% (inactive)
12,COc1cc(OC)c(/C=N/NC(=O)c2ccc([N+](=O)[O-])cc2)cc1Br,-7.92% (inactive)
13,COc1cc(CC(=O)N/N=C/c2ccccc2)c([N+](=O)[O-])cc1OC,-0.35% (inactive)
14,CCN(CC)CC1(O)CCN(C(=O)c2ccc(Cl)c(Cl)c2)CC1,99.6% (active)
15,O=C(c1ccc2c(c1)OCO2)N1CCOCC1,-6.99% (inactive)
16,COc1ccc(/C=N/NC(=O)Cn2cc(C(F)(F)F)ccc2=O)cc1,4.79% (inactive)
17,Cc1cccc(C)c1OCC(=O)NC(Cc1c[nH]c2ccccc12)C(=O)O (stereo not given),-3.57% (inactive)
18,O=C(NCc1cccs1)c1cc(-c2ccccn2)nc2ccc(Br)cc12,-5.05% (inactive)
19,Fc1ccccc1C(c1nnnn1Cc1ccc2c(c1)OCO2)N1CCN(Cc2ccccc2)CC1 (stereo not given),26.7% (inactive)
20,Cc1ccc(O)c(CCc2ccccc2)n1,87.9% (active)
21,COc1ccc(CCN(C)CCN2C(=O)c3ccccc3C2=O)cc1OC,-2.69% (inactive)
22,O=c1cnnc(Nc2ccccc2)[nH]1,-6.97% (inactive)
23,O=C(NCc1ccc(Cl)cc1)NCc1ccc(Cl)cc1,-7.12% (inactive)
24,Cc1cccc(NC(=O)N(Cc2cc3cc(C)cc(C)c3[nH]c2=O)CC2COCCO2)c1 (stereo not given),37.5% (inactive)

row,Compound,inhibition
1,Cc1ccc(S(=O)(=O)N(C)C)cc1NC(=O)c1ccccc1Br,-1.67% (inactive)
2,O=C(CCN1C(=O)C2C3C=CC(C3)C2C1=O)Oc1ccc2ccccc2c1 (stereo not given),24% (inactive)
3,CCN1CCN(CCNC(=O)c2ccc(/C=C3/Sc4ccccc4N(Cc4cccc(C)c4)C3=O)cc2)CC1,101% (active)
4,Cc1ccc(Sc2ccncc2S(N)(=O)=O)cc1,84.9% (active)
5,CCSc1nc2c(c(=O)[nH]1)C(c1cccnc1)C(C(=O)OC(C)C)=C(C)N2 (stereo not given),56% (active)
6,Cc1cc(C)n(Cc2cnc(N3CCOCC3)s2)n1,0.31% (inactive)
7,COc1ccc(CCNc2ncnc3nc[nH]c23)cc1OC,5.03% (inactive)
8,CCOc1cc(/C=N/O)ccc1OCc1ccccc1F,-1.85% (inactive)
9,CCOc1cccc(/C=N/NC(=S)NCCN2CCOCC2)c1O,4.68% (inactive)
10,COC(=O)c1c(CCl)noc1C(=O)NC(C)C,100% (active)
11,CCOc1cc(N2CCOCC2)c(OCC)cc1NC(=O)C1=NN(c2cccc(C)c2)C(=O)CC1,13.6% (inactive)
12,COc1cc(/C=N\NC(=O)CNC(=O)c2cccc([N+](=O)[O-])c2)ccc1O,8.51% (inactive)
13,COc1cc(NC(=S)N2CCCC(C)C2)c(OC)cc1Cl (stereo not given),6.09% (inactive)
14,COC(=O)C1=C(C)N(C)C(=S)NC1c1ccccc1 (stereo not given),-3.63% (inactive)
15,CC(=O)Nc1nc2ccccc2n1Cc1ccc(C)cc1,88.6% (active)
16,O=C(NCc1ccco1)c1nn2cccnc2c1Cl,-2.79% (inactive)
17,Cc1cc(C)c2cc(CN(Cc3cccs3)Cc3nnnn3CC3CCCO3)c(=O)[nH]c2c1 (stereo not given),48.9% (inactive)
18,O=C(CCC(=O)NNc1nc2ccccc2c2nc(-c3ccccc3)nn12)NCCCN1CCCC1=O,1.2% (inactive)
19,Cc1cc(C)c(S(=O)(=O)NCCCN2CCOCC2)cc1Br,94.6% (active)
20,Cc1cc(C)c2nc(SCC(=O)N(C)C3CCS(=O)(=O)C3)cc(C)c2c1 (stereo not given),0.72% (inactive)
21,CCOc1cccc(NC(=O)C2CCCN(S(=O)(=O)c3ccc(OC)cc3)C2)c1 (stereo not given),30.8% (inactive)
22,N=C1C(c2nc3ccccc3[nH]2)=C(O)CN1NC(=O)c1c[nH]c2ccccc12,-3.91% (inactive)
23,Cc1cc(C(C)(C)C)cc(C)c1N,3.48% (inactive)
24,C/C(=N\NC(=O)c1cccnc1)c1ccc(-n2ccnc2)cc1,-1.06% (inactive)

row,Compound,inhibition
1,CC1CN(C(=O)c2ccc3c(c2)OCO3)OC(c2ccccc2)O1 (stereo not given),71.5% (active)
2,CCOC(=O)C1(C)NC(c2ccco2)C2C(=O)N(c3ccccc3)C(=O)C21 (stereo not given),-8.75% (inactive)
3,COc1cc(CNCCN(C)C)ccc1OCc1c(F)cccc1Cl,66.6% (active)
4,CN(C)S(=O)(=O)N1CCN(c2ccc([N+](=O)[O-])cc2)CC1,-7.87% (inactive)
5,Cc1ccc(NC(=O)CSCC(=O)NC2CCCCC2)cc1,14.3% (inactive)
6,O=C(CN(C(=O)c1csnn1)c1cccc(F)c1)NCc1ccc(F)cc1,-3.27% (inactive)
7,Cc1cccc2cc(C#N)c(N3CCCC3)nc12,4.74% (inactive)
8,CCNC(=O)CSc1nc(-c2ccccc2)cs1,3.19% (inactive)
9,CC(C)N1CCC(=NNc2ccc([N+](=O)[O-])cc2S(=O)(=O)N2CCOCC2)CC1,100% (active)
10,COCCNC(=O)c1ccccc1NS(=O)(=O)c1ccc(C)c([N+](=O)[O-])c1,54.5% (active)
11,Cc1ccc(COc2ccc(C(=O)NN)cc2)cc1,-1.34% (inactive)
12,COC(=O)c1ccc(CSc2nnc(N)s2)o1,-5.93% (inactive)
13,CCc1cccc(OC2OC(CO)C(O)C(O)C2NC(C)=O)c1 (stereo not given),-8.46% (inactive)
14,CCOC(=O)/C(C#N)=C/c1cn(CCC(=O)O)nc1-c1ccc(Br)cc1,-8.02% (inactive)
15,Cc1ccc(C(=O)N/C(=C\c2ccco2)C(=O)N2CCSCC2)cc1C,10.4% (inactive)
16,O=C(Nc1ccc(N2CCOCC2)cc1)c1ccc2c(c1)OCO2,-0.26% (inactive)
17,CCOC(=O)CCCNC(=O)COC(=O)/C=C/c1ccc2c(c1)OCO2,-1.67% (inactive)
18,COc1cc2[nH]c(=S)n(Cc3ccc(F)cc3)c(=O)c2cc1OC,-5.46% (inactive)
19,COc1cc(SC#N)ccc1N=Cc1c(C)[nH]n(-c2ccc(C)cc2)c1=O,100% (active)
20,CCC(=O)Oc1cccc(C(=O)Nc2ccc(-c3nnc(-c4ccco4)o3)cc2)c1,98.9% (active)
21,Cc1c(Br)ccc(NC(=O)COc2ccccc2C(N)=O)c1C,2.06% (inactive)
22,CCCNS(=O)(=O)c1ccc(CCC(=O)N2CCCC2)cc1,1% (inactive)
23,Cc1[nH]c2ccccc2c1C(=O)COC(=O)C(C)C,-4.11% (inactive)
24,Cc1c(C(=O)Nc2cccc(-c3nnc4n3CCCCC4)c2)oc2ccccc12,27.1% (inactive)

row,Compound,inhibition
1,Cc1ccccc1NC(=O)CNc1ccccc1N1CCCCC1,21.9% (inactive)
2,O=C(CN1CCN(c2ccc(Cl)cc2)CC1)NCc1cccs1,-4.73% (inactive)
3,COc1cc(/C=N/NC(=S)Nc2cccnc2)cc(OC)c1O,-1.76% (inactive)
4,COc1ccc(/C=C2\CCc3ccccc3C2=O)c(OC)c1OC,8.72% (inactive)
5,COc1ccc(OC)c(C(=O)c2ccc(C(=O)N3CCN(Cc4csc(C)n4)CC3)cc2)c1,-0.79% (inactive)
6,CNC(=O)COC(=O)c1cc(-c2ccc(OC)cc2)nc2ccccc12,6.03% (inactive)
7,Cc1ccc(NC(=O)Cn2cccc2C2=NC(c3ccccc3)CO2)c(C)c1 (stereo not given),77.4% (active)
8,COC(=O)c1c(NC(=O)CN2C(=O)NC(CCc3ccccc3)C2=O)sc2c1CCCCC2 (stereo not given),28.1% (inactive)
9,CCNC(=O)COC(=O)CCNC(=O)c1cccc(C)c1,-5.94% (inactive)
10,CN(CCN1CCOCC1)Cc1nc(-c2ccc3c(c2)OCO3)no1,39.3% (inactive)
11,CCN(CC)CC(=O)Nc1sc2c(c1C(=O)c1ccccc1C)CCC2,47.2% (inactive)
12,O=C(Cc1cccc2ccccc12)Nc1ccc2oc(-c3ccccc3)nc2c1,40.6% (inactive)
13,CC(Sc1nnnn1C)C(=O)NC(=O)NC1CCCCC1 (stereo not given),-2.91% (inactive)
14,CCO[C@H]1OC(C(=O)N2CCCCCCC2)=C[C@@H](c2ccc(C(F)(F)F)cc2)[C@@H]1CCCO,-8.31% (inactive)
15,CCOc1ccc(NC(=O)CCC(=O)N/N=C/c2ccc([N+](=O)[O-])s2)cc1,96.6% (active)
16,CCC(O)CNc1nc(-n2nc(C)cc2C)nc2sc3c(c12)CC(C)(C)OC3 (stereo not given),9.97% (inactive)
17,O=C(Nc1cccc(C(F)(F)F)c1)c1cnccn1,7.19% (inactive)
18,O=C(CCN1CCc2ccccc2C(O)(c2ccccc2)C1)c1ccc2c(c1)OCCO2 (stereo not given),95.3% (active)
19,Cc1cc(C)n(-c2nc(C(F)(F)F)nc3ccccc23)n1,24.4% (inactive)
20,COc1ccccc1-n1ccnc1SCC(=O)NC(C)(C)C,-1.52% (inactive)
21,CCCOc1ccc(Cn2ccnc2)cc1[N+](=O)[O-],85.9% (active)
22,Cc1ccccc1CN1C[C@@H]2C[C@@H](c3cn(C)nc3-c3ccccc3)N3CCC[C@@]23C1=O,9.77% (inactive)
23,Brc1ccc(CSc2ccc(-c3ccco3)nn2)cc1,2% (inactive)
